Rows were chosen to be rich in hits. Some 3.1% of all compounds tested hit in one or more screens of this group.
Nrf2 activator – Nrf2 pathway activation; AREc32 ARE-luciferase reporter (MCF7-derived line), luminescence, 24 h; Potency, µM (series often up to 46.1 µM), without a hit: at the top dose activation, most hits filed as activators; 410,000 tested, 0.31% active; AID 624171; further: potency means the concentration at half of the fitted maximal effect; % of control where 0% means no effect; nearly all actives have a fitted effect of over 65% in size
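AREc32_Fluc, 1000 cells/well, OPTI-MEM + 5% FBS, o/n 37 deg C 5% CO2; 23 nL cpd by pin tool, 24 hr; Steady-Glo 30 min RT, luminescence.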
BRCA1 expr act – BRCA1 expression activation; MCF7-BRCA1-FFLuc reporter, luminescence, 48 h; response scale: scaled: vehicle 0%, 10 µM genistein 100%; Potency, µM (doses to about 46.1 µM), for the others: at the highest dose activation, hits mostly activators; 380,000 tested, 1.1% active; AID 624202; further: potency means the concentration at half of the fitted maximal effect; nearly all actives have a fitted effect of over 80% in size
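MCF7-BRCA1-FFLuc, 2000 cells/well; 2 h attach, 37 °C/5% CO2; compound 48 h; luciferase substrate 15 min; luminescence end-point. Norm. to genistein 10 microM max activation and DMSO; concentration-response curves fitted.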
ELG1 repair inh – inhibitors of ELG1-dependent DNA repair in HEK293T cells. 330,000 tested, 2.3% active. HEK293T ELG1-luciferase reporter, luminescence, 16 h; DNA damage induced by 5-fluorouridine. Potency, µM (titrated, usually from 46.1 µM), for inactives: top-dose activity change, negative = inhibition, actives largely listed as inhibitors. AID 504467; further: potency means the concentration at half of the fitted maximal effect; on the % scale 0 is the no-effect control and ±100 the full control effect; nearly all actives have a fitted effect of over 55% in size
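Luminescence from the luciferase reporter, measured 30 min after ONE-Glo reagent at room temperature, was the read-out. Beforehand, 2,000 cells per well were exposed for 16 hr at 37 °C to 5-fluorouridine together with compound or vehicle.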
IL2 activator – activates IL-2 in a cell-based reporter assay. activation, % (series mostly up to about 46 µM). 360,000 tested, 0.065% active. IL-2 activation reporter assay, cell-based qHTS; stimulated with anti-CD3/CD4/CD28 beads; in transgenic mouse T cells; in the data active means activation above about 50%; inconclusive means mostly about 30% to 49%; further: 0% is about no effect
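Using fluorescent plate cytometry, EGFP and DsRed are detected in transgenic mouse T cells stimulated 18 h at 37 degrees C with antibody-coated beads after 60 min compound pretreatment.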
* marks the source's active call; other numbers are inactive results; ? = inconclusive; nt = no result given; [ ] = dose if it differs, or a comment. Unless noted, the call rests on the fitted dose curve; in most records, active means well fitted curve in the direction sought with a large enough effect; inconclusive means small, poorly fitted or top-dose-only effect, or another doubt; inactive means no such curve, though single readings can be large; an effect the other way counts as inactive or inconclusive.

SMILES | Nrf2 activator | BRCA1 expr act | ELG1 repair inh | IL2 activator
CCCCn1nc(C(=O)NCC(c2cccs2)N2CCOCC2)c2ccccc2c1=O (configuration not stated) | 1% | -30% | 18µM* | -1
CC(C)=CCOc1c2ccoc2c(OCC=C(C)C)c2oc(=O)ccc12 | 0% | -12% | 23µM* | -4
Cc1ccc(CNC(=O)CSc2ncc(S(=O)(=O)c3ccc(C)c(Cl)c3)c(=O)[nH]2)cc1 | -1% | 4% | nt | nt
COc1ccc(Cc2c(C(C)(C)C)nc3c(C)cc(Br)cn23)c(C)c1 | 0% | -8% | nt | 2
O=C(N/N=C1\CCc2ccccc21)c1ccccc1Cl | 2% | 2µM* | ? | -1
COc1ccc2ccccc2c1CN1CCN(C(=O)c2ccco2)CC1 | 1% | -7% | 21µM* | -3
CCN(Cc1ccccc1)C(=O)Cn1c(=O)n(-c2cccc(C)c2)c(=O)c2c1c1cc(C)ccc1n2C | 0% | -6% | nt | nt
CC(=O)N(c1ccc(Cl)cc1)C1SC(=O)N(c2ccccc2)C1=O (configuration not stated) | nt | 16% | nt | nt
COc1ccc(OC)c(NC(=O)c2c(NCc3ccc(C)o3)sc3c2CCC(C)C3)c1 (configuration not stated) | 24% | nt | nt | nt
O=C(COc1ncnc2cc(Cl)ccc12)c1ccc2c(c1)OCCO2 | 1% | 1.8µM* | ? | 1
CC(=O)Nc1ccc(C(=O)NCCc2ccccc2)cc1 | 3% | 13µM* | ? | 0
CCc1ccc(Nc2n[n+](-c3ccccc3)c(-c3ccc(OCc4ccccc4)cc3)s2)cc1 | -3% | -81% | 13µM* | -1
Cc1nnc(NC(=O)CSc2nnc(CCc3nc4ccccc4[nH]3)n2C)s1 | 0% | -8% | 0% | -3
CCOC(=O)c1cc(-c2ccncc2)nc2c1c(C)nn2-c1ccccn1 | 0% | -61% | 23µM* | -1
CC[C@]12c3[nH]c4ccc(OC)cc4c3CCN1C(=O)C(CC(=O)NCc1cccc(C(F)(F)F)c1)C[C@@H]2C(=O)N1CCN(C(=O)c2ccco2)CC1 (some centres not stated) | 6% | -27% | -12% | -1
COc1cc(OC)c(N(C)S(=O)(=O)c2cccc(C(=O)OCc3c(C)noc3C)c2)cc1Cl | 3% | -43% | 18µM* | -1
Clc1cccc(Cc2c(-c3ccccc3)nc3c4ccccc4ccn23)c1 | 5µM* | -32% | nt | 0
Cc1ccc(-n2ncc(C(=O)NCCCN3CCCCC3)c2C2CCN(C(=O)OC(C)(C)C)CC2)cc1 | 3% | nt | nt | nt
Cc1ccc(Sc2cnc3ccccc3n2)cc1 | 5% | 7.1µM* | ? | 1
CC(=O)c1c(C)[nH]c(C(=O)OCC(=O)Nc2ccccc2Cl)c1C | 5% | -42% | 8.2µM* | -7
C(=C\c1ccc(/C=C/c2ccccc2)nn1)/c1ccccc1 | nt | nt | 14% | nt
C=CCNc1nc(NCc2ccccc2)c(C#N)c2c1CN(C)CC2 | 10% | -28% | -23% | 4
O=c1c(/C=C(\O)c2ccccc2)nc2ccccc2n1-c1ccccc1 | 0% | 36% | -17% | 89*
Cc1nn(-c2ccccc2)c(N2CCCC2)c1/C=N/NC(=O)c1cc(-c2ccccn2)nc2ccccc12 | 3% | -48% | 8.2µM* | 1
COC(=O)c1[nH]c2cccc(OC)c2c1NC(=O)CCN1CCN(c2cccc(Cl)c2)CC1 | nt | nt | 18µM* | nt
SMILES | Nrf2 activator | BRCA1 expr act | ELG1 repair inh | IL2 activator
C[n+]1ccnc2cc(Cl)ccc21 | nt | -79% | nt | nt
CN(CC(=O)Nc1ccccc1Br)C(=O)c1ccccc1-c1nc2ccccc2s1 | 0% | -38% | 21µM* | -6
CCN(CC)S(=O)(=O)c1ccc2c(c1)c(=O)c(C(=O)N1CCN(c3ccc(F)cc3)CC1)cn2C | 0% | 11% | nt | nt
C/C(N)=C(/C#N)C(=O)CSc1nc2ccccc2c(=O)n1-c1ccc(C)cc1 | nt | nt | 7.3µM* | nt
Cc1occc1C(=O)N/N=C/c1ccc(Br)s1 | 14% | 8.9µM* | ? | 0
O=C(CSc1nc2ccccc2o1)Nc1ccc(N2CCOCC2)cc1 | 0% | ? | ? | -1
O=C1c2c(O)ccc(O)c2C(=O)c2c(NCCNCCO)ccc(NCCNCCO)c21 | -2% | -84% | 11µM* | -7
NS(=O)(=O)c1ccc(NC(=O)c2ccc(S(=O)(=O)N3CCOCC3)o2)cc1 | 0% | -2% | 12% | 1
CCc1ccc(OCC(=O)Nc2ccc3oc(-c4ccc(OC)cc4)nc3c2)cc1 | 1% | nt | nt | nt
COc1ccc(OCCCn2c(CCNC(=O)C3CCCCC3)nc3ccccc32)cc1 | nt | 1% | nt | nt
Cc1ccc(S(=O)(=O)Nc2ccc(O)c3ccccc23)c(C)c1 | -3% | -101% | 16µM* | -1
O=C(Nc1ccccn1)c1ccc2ccccc2n1 | 3.2µM* | 8% | ? | -3
CCc1nnc(NC(=O)Nc2ccccc2OC)s1 | 6% | 6.3µM* | ? | -3
COc1ccccc1Nc1nn2c(=O)c3ccc(C(=O)NC4CCCCC4)cc3nc2s1 | 0% | 21% | nt | nt
Cc1c(C(=O)N2CCN(c3ccccn3)CC2)oc2c1C(=O)CC(C)(C)C2 | 0% | -9% | ? | -1
CONC(=O)C1CCN(C(=O)OCc2ccccc2)CC1 | 1% | 14µM* | 19% | 0
COc1ccc(-c2cn(Cc3ccc(C)cc3)nn2)cc1 | 4% | 8.9µM* | ? | 1
c1ccc2oc(-c3ccn[nH]3)cc2c1 | 0% | 4.5µM* | ? | -2
CSc1ncc(C(=O)NCc2ccc(F)cc2)c(-c2ccccc2)n1 | 2% | nt | nt | nt
CCC(=O)Nc1nnc(CCc2ccccc2)s1 | 4% | 16% | ? | 0
CCOC(=O)c1cnc2c(OC)cccc2c1N1CCN(c2ccccc2F)CC1 | 4% | nt | nt | nt
CN(c1ccccc1)c1ncnc2c1cnn2C | 0% | nt | nt | nt
CCCc1cc(=O)n2[nH]c(-c3ccc(Cl)cc3)cc2n1 | 5% | 7.1µM* | ? | 0
O=C(CNC(=O)C1CCCCC1)OCc1ccccc1 | nt | 1% | nt | nt
CCCn1c(SCC(=O)N2CCCC2)nc2c1c(=O)n(C)c(=O)n2C | 0% | 4% | 0% | -4
CCCOc1ccc(C(=O)Nc2cc3c(cc2N2CCOCC2)n(C)c(=O)n3C)cc1 | -1% | nt | nt | nt
